Assay [1] in a line: antimalarial activity against Dd2 strain (AID 2302;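 active means growth inhibition above 50% at the single 2 µM test dose, taken to imply half-maximal potency below 2 µM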;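 further: 0% = DMSO untreated growth and 100% = chloroquine plus artemisinin killed control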). The settings on record: P. falciparum Dd2 in RBCs, LDH growth readout, 72 h; at 2 µM; stronger effect = higher value.
Assay [2] is described as follows: HepG2 cytotoxicity, primary screen, cytotoxicity control for P. falciparum antimalarial project, cell-based, ATP luminescence (AID 2303;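 active means inhibition above 50%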;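 further: 0% = DMSO wells and 100% = digitonin-killed cells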). The settings on record: HepG2 viability, 24-48 h, at 10 µM, stronger effect = higher value.
For assay [3], the target named is L-lactate dehydrogenase (Plasmodium falciparum (isolate CDC / Honduras)) (UniProt Q27743). Put plainly: PfLDH activity inhibition – cell lysate, 3D7 strain, counter-screen for P. falciparum growth inhibition project (AID 2304).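 Further: 0% = vehicle and 100% = reference inhibitor.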 The settings on record: P. falciparum 3D7 crude extract, LDH APAD/NBT absorbance; at 2 µM; stronger effect = higher value. Background: A counterscreen serves to expose hits that act by an unwanted route or on another target.
Sequence of L-lactate dehydrogenase (Plasmodium falciparum (isolate CDC / Honduras)) (Q27743 whole entry, looked up): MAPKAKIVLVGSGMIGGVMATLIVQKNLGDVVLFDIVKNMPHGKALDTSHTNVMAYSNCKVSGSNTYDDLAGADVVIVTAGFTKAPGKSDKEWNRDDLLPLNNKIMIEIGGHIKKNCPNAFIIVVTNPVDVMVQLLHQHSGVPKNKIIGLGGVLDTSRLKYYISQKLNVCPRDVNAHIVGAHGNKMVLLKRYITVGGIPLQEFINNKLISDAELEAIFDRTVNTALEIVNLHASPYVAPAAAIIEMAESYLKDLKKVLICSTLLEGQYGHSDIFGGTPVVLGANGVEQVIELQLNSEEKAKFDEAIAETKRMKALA

Assay [4] can be described thus: inhibition of 3D7 malaria parasite growth – strain 3D7 (AID 2306).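 Further: 0% = DMSO wells and 100% = chloroquine plus artemisinin control wells.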 The conditions noted are these: P. falciparum 3D7 erythrocytic growth, LDH absorbance, 72 h; at 2 µM; stronger effect = higher value.
For assay [5], the target named is Calcium-dependent protein kinase 1 (Plasmodium falciparum (isolate 3D7)) (UniProt P62344). Put plainly: PfCDPK1 kinase inhibitors, biochemical, TCAMS library (AID 1159585; cut-off not given, nearly all actives have IC50 up to about 0.98 µM;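 further: inhibitors leave more ATP so luminescence rises with inhibition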). The conditions noted are these: recombinant PfCDPK1, Kinase-Glo ATP depletion luminescence. On the technique in general: Kinase-Glo measures the ATP left after a reaction by luminescence.
Sequence of Calcium-dependent protein kinase 1 (Plasmodium falciparum (isolate 3D7)) (P62344 whole entry, looked up): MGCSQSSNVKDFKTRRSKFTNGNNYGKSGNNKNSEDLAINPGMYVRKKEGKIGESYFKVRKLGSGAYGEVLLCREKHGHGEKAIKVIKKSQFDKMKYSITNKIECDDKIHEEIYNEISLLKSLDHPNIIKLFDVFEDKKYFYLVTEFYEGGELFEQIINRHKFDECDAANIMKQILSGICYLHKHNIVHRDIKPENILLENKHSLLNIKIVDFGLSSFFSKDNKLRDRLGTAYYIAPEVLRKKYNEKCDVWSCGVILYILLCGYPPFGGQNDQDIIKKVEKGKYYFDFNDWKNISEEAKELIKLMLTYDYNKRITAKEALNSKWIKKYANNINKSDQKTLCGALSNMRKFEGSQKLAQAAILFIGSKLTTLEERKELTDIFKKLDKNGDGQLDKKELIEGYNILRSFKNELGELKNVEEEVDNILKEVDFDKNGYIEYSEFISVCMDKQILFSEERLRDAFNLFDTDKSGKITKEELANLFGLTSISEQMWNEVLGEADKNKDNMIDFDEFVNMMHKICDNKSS
Assay [6] addresses Plasmodium falciparum protein kinase 6 (PK6, PF3D7_1337100) (UniProt Q8IDW1). Put plainly: PfPK6 kinase inhibitors, biochemical, TCAMS library (AID 1159586). The settings on record: recombinant PfPK6, Kinase-Glo ATP depletion luminescence.
The target of assay [7] is Protein kinase 7 (PK7), Plasmodium falciparum 3D7 (PF3D7_0213400) (UniProt Q7YTF7). The assay can be described thus: inhibition of Plasmodium PK7 catalytic activity – biochemical, TCAMS antimalarial set, Kinase-Glo luminescence (AID 1159587). The conditions noted are these: recombinant PfPK7, Kinase-Glo ATP depletion luminescence.
Sequence of Protein kinase 7 (PK7), Plasmodium falciparum 3D7 (PF3D7_0213400) (Q7YTF7 1-343): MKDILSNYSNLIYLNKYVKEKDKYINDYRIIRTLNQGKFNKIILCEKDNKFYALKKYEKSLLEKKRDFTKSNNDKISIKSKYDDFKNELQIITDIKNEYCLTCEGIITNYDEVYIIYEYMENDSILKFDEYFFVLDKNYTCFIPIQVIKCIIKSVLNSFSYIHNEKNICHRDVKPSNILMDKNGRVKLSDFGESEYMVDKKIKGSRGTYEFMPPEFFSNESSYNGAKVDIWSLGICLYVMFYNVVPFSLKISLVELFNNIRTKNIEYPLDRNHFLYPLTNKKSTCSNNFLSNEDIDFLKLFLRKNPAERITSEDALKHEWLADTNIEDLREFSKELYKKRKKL
The target of assay [8] is Calcium-dependent protein kinase 4 (Plasmodium falciparum (isolate 3D7)) (UniProt Q8IBS5). The assay can be described thus: PfCDPK4 kinase inhibitors, biochemical, TCAMS library (AID 1159588; cut-off not given, nearly all actives have IC50 up to about 0.91 µM). The conditions noted are these: recombinant PfCDPK4, Kinase-Glo ATP depletion luminescence.
Sequence of Calcium-dependent protein kinase 4 (Plasmodium falciparum (isolate 3D7)) (Q8IBS5 whole entry, looked up): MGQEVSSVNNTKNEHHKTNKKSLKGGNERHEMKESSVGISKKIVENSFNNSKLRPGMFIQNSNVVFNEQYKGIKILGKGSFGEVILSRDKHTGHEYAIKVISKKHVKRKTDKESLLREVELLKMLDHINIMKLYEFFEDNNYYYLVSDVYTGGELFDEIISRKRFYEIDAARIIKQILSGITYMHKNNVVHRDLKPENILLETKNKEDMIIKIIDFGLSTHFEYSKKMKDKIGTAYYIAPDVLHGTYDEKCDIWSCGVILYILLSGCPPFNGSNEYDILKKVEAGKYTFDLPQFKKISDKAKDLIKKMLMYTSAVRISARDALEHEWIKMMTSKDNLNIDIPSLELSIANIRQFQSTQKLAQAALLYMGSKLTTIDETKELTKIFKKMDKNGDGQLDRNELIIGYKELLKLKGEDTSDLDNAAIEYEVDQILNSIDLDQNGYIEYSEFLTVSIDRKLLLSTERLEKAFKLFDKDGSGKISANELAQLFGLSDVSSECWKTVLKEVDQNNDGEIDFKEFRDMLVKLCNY

A number with no mark means an inactive call. For some of these results: Potency and affinity values are given separately. Calls of active or inactive are those of the source. Unless noted, how the calls were made is not given here.

As a reminder, the inhibition is the drop in the measured response relative to a control, in per cent.

Sequence of Plasmodium falciparum protein kinase 6 (PK6, PF3D7_1337100) (Q8IDW1 1-305): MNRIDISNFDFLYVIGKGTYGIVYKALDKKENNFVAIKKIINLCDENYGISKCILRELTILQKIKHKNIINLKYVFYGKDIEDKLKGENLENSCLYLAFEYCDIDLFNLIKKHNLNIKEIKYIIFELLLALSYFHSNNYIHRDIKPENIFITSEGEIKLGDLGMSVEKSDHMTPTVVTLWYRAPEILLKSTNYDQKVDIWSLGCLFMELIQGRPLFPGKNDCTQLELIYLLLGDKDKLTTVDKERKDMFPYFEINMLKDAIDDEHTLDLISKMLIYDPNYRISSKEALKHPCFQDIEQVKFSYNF

`CCOc1ccc2ccccc2c1CNCCCCCCNCc1c(OCC)ccc2ccccc12`: the growth inhibition is 89% (active) in assay [1] and 100% (active) in assay [4]. Moreover, the inhibition in assay [2] is 100% (active); in assay [3] it was -2%. In addition, the result in assay [5], in assay [6], in assay [7] and in assay [8] was inactive.

Regarding `CCCc1cc(Cc2cnc(N)nc2N)cc(CCC)c1OCCCCC(=O)OC`, the growth inhibition is -5% in assay [1] and 94% (active) in assay [4]. Moreover, the inhibition in assay [2] was -7%; in assay [3], -5%. In addition, the result in assay [5], in assay [6], in assay [7] and in assay [8] was inactive.

On to `Cc1onc(-c2c(Cl)cccc2Cl)c1C(=O)NC1=NC(C)(C)ON1c1ccccc1`, for which the growth inhibition in assay [1] was 36%; in assay [4], 97% (active). Also, the inhibition in assay [2] was 6%; in assay [3], 1%. Moreover, the outcome in assay [5], in assay [6], in assay [7] and in assay [8] was inactive.

`Cc1ccc(N)cc1-c1nc(NC2CC(C)(C)NC(C)(C)C2)nc2c1ccc(=O)n2-c1c(F)cccc1F`: the growth inhibition in assay [1] was 1%; in assay [4], 98% (active). For the same molecule, the inhibition is 0% in assay [2] and -5% in assay [3]. The result in assay [5], in assay [6], in assay [7] and in assay [8] was inactive.

Take `COc1cc(/C=C/C(=O)NCC(CCNc2cc(=O)c3ccccc3[nH]2)NCc2cc(Br)cc(Br)c2)cc(OC)c1` (stereo not given): the growth inhibition in assay [1] is 28%; in assay [4], 90% (active). The inhibition is -11% in assay [2] and -4% in assay [3]. In addition, the result in assay [5], in assay [6], in assay [7] and in assay [8] was inactive.

As for `CSc1ccc(NC(=O)Nc2cc(C)nc3ccccc23)cc1Br`, the growth inhibition was 66% (active) in assay [1] and 101% (active) in assay [4]. In addition, the inhibition was 7% in assay [2] and -6% in assay [3]. The result in assay [5], in assay [6], in assay [7] and in assay [8] was inactive.

Consider `COc1ccc(CN2CCCN(Cc3cccc(NC(=O)c4ccc5ccccc5c4)c3)CC2)cc1`, for which the figures for the growth inhibition in assay [1] and in assay [4] were 11% and 93% (active), respectively. For the same molecule, the figures for the inhibition in assay [2] and in assay [3] were 27% and -5%, respectively. The result in assay [5], in assay [6], in assay [7] and in assay [8] was inactive.

On to `O=C(Nc1ccc(Cl)cc1)Nc1ccc(-c2cccc(-c3nc4ccc(F)cc4[nH]3)c2)cc1`, for which the growth inhibition is 96% (active) in assay [1] and 101% (active) in assay [4]. Moreover, the inhibition in assay [2] was 74% (active); in assay [3] it was -1%. Moreover, the result in assay [5], in assay [6], in assay [7] and in assay [8] was inactive.

Regarding `Cn1c(Nc2nnc(C3CC3)s2)nc2cc(Nc3ccnc(Nc4cccc(CS(C)(=O)=O)c4)n3)ccc21`, the growth inhibition in assay [1] was 83% (active); in assay [4] it was 97% (active). Further, the values for the inhibition in assay [2] and in assay [3] were -6% and -1%, respectively. Moreover, the outcome in assay [5], in assay [6], in assay [7] and in assay [8] was inactive.

Regarding `CC(C)(C)NCCN(Cc1ccc(-c2ccc(C(F)(F)F)cc2)cc1)C(=O)Cn1c(CCc2cccc(F)c2F)nc(=O)c2c1CCC2`, the growth inhibition in assay [1] was 48%; in assay [4], 95% (active). In addition, the inhibition in assay [2] and in assay [3] was 6% in each case. Moreover, the result in assay [5], in assay [6], in assay [7] and in assay [8] was inactive.

On to `CCc1nc2nc(C)cc(Nc3cc(C)cc(C)c3)n2n1`, for which the growth inhibition in assay [1] and in assay [4] was 96% (active) throughout. Further, the inhibition is 21% in assay [2] and 7% in assay [3]. In addition, the result in assay [5], in assay [6], in assay [7] and in assay [8] was inactive.

Regarding `Fc1ccc(Nc2n[nH]c(CNC3CCN(Cc4ccc(Cl)c(Cl)c4)CC3)n2)cc1`, the figures for the growth inhibition in assay [1] and in assay [4] were 36% and 101% (active), respectively. Further, the inhibition in assay [2] is 18%; in assay [3] it was 5%. Besides, the outcome in assay [5], in assay [6], in assay [7] and in assay [8] was inactive.

Turning to `O=C(/C=C/c1ccc(C(F)(F)F)cc1)NCCCCCN1CCCN(C(=O)Nc2cccc(Cl)c2)CC1`, the growth inhibition was 3% in assay [1] and 92% (active) in assay [4]. Moreover, the inhibition in assay [2] was 16%; in assay [3], 3%. The outcome in assay [5], in assay [6], in assay [7] and in assay [8] was inactive.

For the molecule `CN(C)CCN(C)C(=O)c1cc(-c2ccncc2)c(-c2ccc(Cl)c(O)c2)o1`, the results for the growth inhibition in assay [1] and in assay [4] were 34% and 97% (active), respectively. For the same molecule, the inhibition in assay [2] is -11%; in assay [3], 0%. Moreover, the result in assay [5], in assay [6], in assay [7] and in assay [8] was inactive.

For the molecule `CC(C)C[C@H](NC(=O)c1cc2ccccc2s1)C(=O)N[C@H]1CCN(Cc2ccc(OC[C@@H]3CCCN3C)c3ccccc23)C1`, the growth inhibition in assay [1] was 93% (active); in assay [4] it was 101% (active). Also, the results for the inhibition in assay [2] and in assay [3] were 69% (active) and -2%, respectively. For the same molecule, the outcome in assay [5], in assay [6], in assay [7] and in assay [8] was inactive.

Consider `O=C(Nc1cccc(C(F)(F)F)c1)NC1CCN(c2ccnc3cc(Cl)ccc23)C1` (stereo not given), for which the growth inhibition in assay [1] was 89% (active); in assay [4], 101% (active). For the same molecule, the inhibition in assay [2] was 18%; in assay [3], 6%. Also, the result in assay [5], in assay [6], in assay [7] and in assay [8] was inactive.

In the case of `CCOc1ccccc1C(=O)Nc1cccc(-c2nc3ncccn3c2C)c1`, the figures for the growth inhibition in assay [1] and in assay [4] were 88% (active) and 92% (active), respectively. Further, the inhibition in assay [2] was 0%; in assay [3] it was -6%. Further, the outcome in assay [5], in assay [6], in assay [7] and in assay [8] was inactive.

Turning to `Cc1cc(-c2cccc(CNC3CCN(C)CC3)c2)ccc1S(=O)(=O)NCCc1ccccn1`, the growth inhibition is 72% (active) in assay [1] and 97% (active) in assay [4]. In addition, the results for the inhibition in assay [2] and in assay [3] were 22% and 2%, respectively. Moreover, the result in assay [5], in assay [6], in assay [7] and in assay [8] was inactive.

With `Cc1c(Cl)cccc1S(=O)(=O)N1CCCCC(c2ccc(C(F)(F)F)cc2)=N1`, the growth inhibition was 91% (active) in assay [1] and 86% (active) in assay [4]. For the same molecule, the inhibition in assay [2] is 15%; in assay [3], 5%. Moreover, the outcome in assay [5], in assay [6], in assay [7] and in assay [8] was inactive.

Turning to `CCc1c(CCNCC/C=C/CCNCCc2ccc(OC)c(OC)c2CC)ccc(OC)c1OC`, the growth inhibition in assay [1] was 7%; in assay [4], 100% (active). Also, the inhibition in assay [2] is 41%; in assay [3] it was 3%. Also, the outcome in assay [5], in assay [6], in assay [7] and in assay [8] was inactive.

Source of the values: PubChem BioAssay.
